# Source: PubChem
# Tau fluor cs: counter-screen for tau fibril formation inhibitors. tau K18 P301L Alexa594 fluorescence, heparin fibrillization. Potency, µM (top dose mostly 57.7 µM), inactives show at the top dose activity change, negative = decrease. 0.93% of 280,000 active. AID 1463; further: potency means the concentration at half of the fitted maximal effect; nearly all actives have a fitted effect of over 55% in size
#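 Human tau K18 P301L (15 uM unlabeled, 0.24 uM Alexa 594-labeled) in 100 mM sodium acetate pH 7 with 20 uM heparin, 6 hr at 37 C. ThT 30 uM added, 1 hr ambient; Alexa 594 FP and total fluorescence read at 555/632 nm.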
# FBPA coupling cs: counter-screen for Giardia aldolase inhibitors: coupling enzyme system | AID 2472 | coupling enzyme system counterscreen, AmpLite Red fluorescence | 0.67% of 290,000 active | activity change, negative = inhibition, % at 58.2 µM, hits read low; in the data active means activity change below about -30%
#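 Coupling enzymes only (glyceraldehyde-3-phosphate) + compound, at 57.5 uM final, 10 min RT; add substrate/coupling/AmpLite Red mix, 20 min RT; fluorescence ex 525/em 598 nm. Actives flag coupling-system interference.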
# Tau fibril FP: inhibitors of human tau fibril formation; 0.39% of 280,000 active; P10636; K18 P301L tau heparin fibrillization, Alexa594 FP, 6 h; Potency, µM (titrated, usually from 57.7 µM), for the others: top-dose activity, negative = inhibition, actives largely listed as inhibitors; AID 1468; further: potency means the concentration at half of the fitted maximal effect; nearly all actives have a fitted effect of over 55% in size
# Target sequence (P10636 561-689 P618L limits assumed): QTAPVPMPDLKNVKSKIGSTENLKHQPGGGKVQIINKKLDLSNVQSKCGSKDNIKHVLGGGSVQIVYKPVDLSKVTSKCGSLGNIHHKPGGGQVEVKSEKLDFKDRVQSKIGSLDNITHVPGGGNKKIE
#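 Human tau K18 […] P301L fragment, 15 uM unlabeled plus 0.24 uM Alexa 594-labeled tau (final), with compound and 20 uM heparin in 100 mM sodium acetate pH 7; 6 hr at 37 C, then Alexa 594 FP read.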
# Tau ThT inhib: tau fibrillization inhibition (ThT binding). Potency, µM (series often up to 57.4 µM), for the others: at the top dose activity, negative = inhibition, actives largely listed as inhibitors. 2.1% of 270,000 active. recombinant tau K18 P301L, heparin-induced fibrillization, ThT fluorescence; further: potency means the concentration at half of the fitted maximal effect; nearly all actives have a fitted effect of over 55% in size
#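 Fibril formation assay: tau K18 P301L at 15 uM with trace Alexa 594 label, heparin inducer 20 uM, pH 7 sodium acetate buffer, 37 C for 6 hr; endpoint ThT signal.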
# An asterisk follows results filed as active; ? = inconclusive; · = no result shown; [ ] = dose if it differs, or a comment. Hits are enriched below; roughly 2.7% of the tested compounds scored in any of these assays. Unless noted, the call rests on the fitted dose curve; in most records, active means well fitted curve in the direction sought with a large enough effect; inconclusive means small, poorly fitted or top-dose-only effect, or another doubt; inactive means no such curve, though single readings can be large; an effect the other way counts as inactive or inconclusive. On the % scale 0 is the no-effect control and ±100 the full control effect.
SMILES,Tau fluor cs,FBPA coupling cs,Tau fibril FP,Tau ThT inhib
O=C1C2C3C=CC(C3)C2C(=O)N1c1ccc2c(c1)OCO2 (configuration not stated),?,-3,?,32µM*
Cc1[nH][nH]c(=O)c1C(c1c(C)[nH][nH]c1=O)c1cn(Cc2ccc(Cl)c(Cl)c2)c2ccccc12,?,-49*,?,10µM*
Cn1nc(C(F)(F)F)c2cc(C(=O)Nc3ccc(Cl)cc3)sc21,?,0,?,1%
CC(C)OC(=O)CN1C(=O)S/C(=C/c2ccc(N3CCCCC3)o2)C1=O,-8%,-38*,18%,?
COc1ccc(C2c3cc(OC)c(OC)cc3Cc3c4cc(OC)c(OC)cc4cc[n+]32)cc1OC (configuration not stated),-6%,-2,0%,-10%
NC(=O)c1c(N)sc2c1CCCC2,-25%,-20,?,22µM*
Cc1ccc(NC(=O)Cn2nc(C)c3nn(-c4ccc(Cl)cc4)c(C)c3c2=O)cc1F,-26%,·,-5%,-3%
COc1cccc(NC(=O)Cn2c(=O)n(Cc3ccc(C(=O)NCc4ccc5c(c4)OCO5)cc3)c(=O)c3ccccc32)c1,?,·,25µM*,-1%
Cc1cccc(N=Nc2c(C)c(C#N)c(O)[nH]c2=O)c1,-20%,3,2%,1.1µM*
CC[n+]1c(C=C2C=C(C)OC(C)=C2)sc2ccccc21,2%,0,1%,25µM*
COC(=O)N/N=C/c1cn(CC(C)COc2ccccc2)c2ccccc12 (configuration not stated),14µM*[quencher],-4,?,?
COc1ccc(NC(=O)Nc2nc3ccccc3s2)cc1,8.9µM*[quencher],1,?,?
COc1ccc(-c2cc(C(=O)Nc3ccc(S(=O)(=O)Nc4onc(C)c4C)cc3)c3ccccc3n2)cc1,-22%,3,3%,?
CN(C)c1ccc(NC(=O)CSC2=Nc3ccccc3C3=NC(CC(=O)NCc4ccccc4)C(=O)N23)cc1 (configuration not stated),-9%,·,?,-11%
CCOc1ccc(C(=O)/C=C/c2ccc(OC)c(OC)c2)cc1,-16%,0,0%,?
Cc1cc(C)n(-c2nnc(N3CCN(c4ccc(F)cc4)CC3)nn2)n1,-24%,-12,5%,13µM*
COC(=O)[C@H]1C(OC)[C@@H](OC(=O)c2cc(OC)c(OC)c(OC)c2)C[C@@H]2CN3CCc4c([nH]c5cc(OC)ccc45)[C@H]3C[C@H]21 (some centres not stated),?,-13,?,10µM*
Cc1cc(C)c2[nH]c(=O)c(C(c3nnnn3CC3CCCO3)N3CCCC(C)C3)cc2c1 (configuration not stated),-15%,-14,?,32µM*
O=C1OC(Nc2ncccn2)c2ccccc21 (configuration not stated),-6%,0,-4%,-9%
COc1ccc2c(c1OC)C(=O)O[C@H]2C1c2c(cc3c(c2OC)OCO3)CCN1C (some centres not stated),-17%,-2,?,-11%
O=C1C(N2CCOCC2)=C(n2nnc3ccccc32)C(=O)c2ccccc21,?,-41*,?,13µM*
Cc1cccc(OCC(=O)NCC(=O)N/N=C/c2c(C)[nH]c3ccccc23)c1,?,-10,15%,?
CCCOC(=O)c1ccc(Oc2c(-c3ccc(OC)cc3O)n[nH]c2C)cc1,10µM*[quencher],-2,?,-6%
O=S(=O)(c1ccc2c(c1)CCCN2)N1CCCC2CCCCC21 (configuration not stated),?,3,19%,-16%
O=C(Nc1cccc(C(F)(F)F)c1)c1cccc(C(=O)Nc2cccc(C(F)(F)F)c2)c1,-13%,·,?,12%
SMILES,Tau fluor cs,FBPA coupling cs,Tau fibril FP,Tau ThT inhib
CCC(CC)=NNc1cccc([N+](=O)[O-])c1,-2%,1,6%,6%
Fc1ccc(-c2nc3n(c2-c2ccncc2)CCS3)cc1,-13%,6,-3%,-15%
Cc1nc(CCNS(=O)(=O)c2cccnc2)cs1,8%[0.0958 µM],3,0%[0.0958 µM],·
CN1CCc2c(sc3nc(NN)n(-c4ccc(Cl)cc4)c(=O)c23)C1,·,-2,·,·
COc1ccc(CN(CC(=O)NCC2CCCO2)C(=O)CCC(=O)Nc2nccs2)cc1 (configuration not stated),·,0,·,·
N[C@@H](Cn1cc(F)c(=O)[nH]c1=O)C(=O)O,-2%,3,7%,-6%
Cc1ccc(C)c(Nc2cc(C)nc(-c3ccccc3O)n2)c1,·,1,·,·
